Screening data from PubChem BioAssay.
IMPase inh – cell-permeable inhibitors of inositol monophosphatase (IMPase). P97697. CHO-M1 cells, IP1 accumulation, HTRF TR-FRET ratio. inhibition (IP1 accumulation), % at 46.1 µM. 120,000 tested, under 10 active. AID 901; active means well fitted curve in the direction sought with a large enough effect in the signal ratio, not every such curve was filed as active; inconclusive means small, poorly fitted or top-dose-only effect, or a change in a side signal; inactive means no such curve, though single readings can be large or run the other way; the % refers to the signal ratio;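 further: cells stimulated with carbachol in lithium chloride buffer; plate controls were DMSO basal wells for no effect and reference inhibitor wells for full effect; higher means more IMPase inhibition seen as more IP1 and lower FRET ratio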
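CHO-M1 cells (CHO stably expressing M1 receptor), compound up to 46 uM final, stimulated with carbachol (50 uM as added) in buffer with 50mM LiCl, pH 7.4, 30 min at 37C. Cytosolic IP1 read by TR-FRET; AC50 from Hill fits.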
15-hLO-2 inh – 15-hLO-2 (ALOX15B) enzyme inhibition; 0.56% of 110,000 active; purified 15hLO-2, xylenol orange hydroperoxide absorbance; AID 881; Potency, µM (highest dose often 57.1 µM), inactives show at the top dose activity change, negative = inhibition, most hits filed as inhibitors; further: potency means the concentration at half of the fitted maximal effect; nearly all actives have a fitted effect of over 60% in size
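Read-out: hydroperoxide product oxidises ferrous iron, measured as xylenol orange complex via the 573-to-405 nm absorbance ratio after 30 min. Reaction: 50 nM enzyme, 15 min compound preincubation, 45 uM arachidonic acid, 90 min RT, Hepes pH 7.5 with Triton X-100.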
ALOX12 inhib – blocks human 12-lipoxygenase activity; purified 12-hLO, xylenol orange hydroperoxide absorbance; 0.12% of 150,000 active; AID 1452; Potency, µM (highest dose often 57.1 µM), for inactives: top-dose activity change, negative = inhibition, usual class: inhibitors; P18054; further: potency means the concentration at half of the fitted maximal effect; nearly all actives have a fitted effect of over 55% in size
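Hydroperoxide output read as Fe(III)-xylenol orange absorbance, 573-to-405 nm ratio, after 30 min reaction with 40 uM arachidonic acid. Enzyme: 150 nM purified human 12hLO, 15 min compound preincubation; 25 mM Hepes pH 7.0, room temperature.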
IMPase Li inh – membrane-permeable IMPase blocker, potentiated with lithium; AID 1457; 0.35% of 210,000 active; CHO-M1 cells, IP1 TR-FRET (IP-One), carbachol + lithium; Potency, µM (series often up to 59.4 µM), for the others: at the top dose activity, negative = IMPase inhibition, most hits filed as inhibitors;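 further: IP1 builds up when IMPase is blocked and the TR-FRET signal falls; potency means the concentration at half of the fitted maximal effect; plate controls were basal vehicle for no effect and high inhibitor control for full effect; nearly all actives have a fitted effect of over 50% in size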
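Test compounds were applied to CHO-M1 cells previously cultured for 16–30 h at 2000 per well. A small lithium amount accompanied them; after 30 min at 37C, IP1 was quantified by TR-FRET.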
The depositor's hits bear a star; ? = inconclusive; . = no result given; ! = not confirmed by another sample; [ ] = remark or other dose. A selection: hits, their analogues and other compounds. The true share with any hit is near 0.57%. Unless noted, the call rests on the fitted dose curve; in most records, active means well fitted curve in the direction sought with a large enough effect; inconclusive means small, poorly fitted or top-dose-only effect, or another doubt; inactive means no such curve, though single readings can be large; an effect the other way counts as inactive or inconclusive. Unless noted, on the % scale 0 is the no-effect control and ±100 the full control effect.

SMILES	IMPase inh	15-hLO-2 inh	ALOX12 inhib	IMPase Li inh
COCC(=O)Nc1ccc(-c2cn3cccnc3n2)cc1	-25	3%	-3%	11µM*
CC(C)CCC[C@@H](C)[C@@H]1CC[C@@H]2[C@H]3CC[C@H]4C[C@@H](N)CC[C@@]4(C)[C@@H]3CC[C@]21C	.	-2%[11.4 µM]	-1%[11.4 µM]	-13%
O=[N+]([O-])c1ccc(N/N=C/c2c[nH]c3ccccc23)cc1	4	?	-21%	-10%[38.3 µM]
Nc1nc2c(s1)CCc1c-2cnn1-c1ccccc1	21	1µM*	?	68%[38.3 µM]
Clc1cccc2c1CN(C1=NCCN1)C2	5	27%	0%	8%
CC/C=C\C/C=C\C/C=C\CCCCCCCC(=O)O	-1	14µM*!	-5%[0.00818 µM]	30%
CCOc1cc2[nH]c(=S)n(CCCC(=O)NCc3ccco3)c(=O)c2cc1OCC	-1	-17%	1%	14µM*
CCc1cc(=O)oc2cc(C)cc(O)c12	?	-15%	-8%	3.2µM*
S=C(Nc1ccc(Oc2ccccc2)cc1)NC1CCCCCC1	-8	.	?	22%
CCCCCC(=O)Nc1cc2[nH]c(=O)cc(COC)c2cc1C	5	.	6%	11µM*
O=C(O)Cc1cccc(OCCCN(Cc2cccc(C(F)(F)F)c2Cl)CC(c2ccccc2)c2ccccc2)c1	.	?	-6%[0.00818 µM]	-22%
O=C1C=CC2=C3c4cc(O)c(O)cc4C[C@@]3(O)COC2=C1	.	.	.	15%
O=C(O)c1ccccc1NCn1c(=S)sc2ccccc21	.	-5%[11.4 µM]	0%[11.4 µM]	2%
COc1ccc(-c2nc3cnc(Oc4cccc(Cl)c4)nc3n(CCC#N)c2=O)cc1	.	-7%	.	5µM*
COc1ccc(-n2cc(-c3ccc(OC)c(OC)c3)[nH]c2=S)cc1	.	.	.	-4%
COc1ccc(C)cc1NS(=O)(=O)c1ccc2c(c1)[C@H]1C=CC[C@H]1[C@@H](c1cccc(Cl)c1)N2	-2	.	.	.
COCCCn1c(-c2ccc(S(=O)(=O)N3CCOCC3)cc2)csc1=Nc1ccccc1	-13	1%	4%	10µM*
O=C(OC1Cc2c(O)cc(O)cc2OC1c1cc(O)c(O)c(O)c1)c1cc(O)c(O)c(O)c1 (configuration not stated)	.	-29%	-14%	-14%
CN=c1nc(-c2ccccc2)n(-c2ccccc2)s1	14	1µM*	?	25%
C=CCn1c(-c2cccc(Cl)c2)n[nH]c1=S	-22	-5%	-9%	8.9µM*
N#Cc1cccc(NC(=O)N2CCCC3(CCN(C(=O)c4ccco4)CC3)C2)c1	.	10%	4%	20%
COc1ccccc1N1CSC2=C(C#N)C(c3ccc(SC)cc3)CC(=O)N2C1 (configuration not stated)	1	20µM*	?	-15%[38.3 µM]
O=C(C1=C(O)C(=O)N(CCCN2CCOCC2)C1c1ccccn1)c1cc2ccccc2o1 (configuration not stated)	?	-12%	0%	11µM*
CCOC(=O)c1sc2nc(C)nc(SCC(=O)NC(C)CCc3ccccc3)c2c1C (configuration not stated)	.	.	-9%	10µM*
CC(=O)Nc1ccc(S(=O)(=O)N2CCc3nc(-c4ccccc4)c4c(c3C2)CO[C@@H](C)C4)cc1	.	.	2%[11.4 µM]	13%
SMILES	IMPase inh	15-hLO-2 inh	ALOX12 inhib	IMPase Li inh
Cc1ccc(N2C(=O)/C(=C\c3ccco3)SC2=S)cc1	3	?	7.9µM*	-7%[38.3 µM]
Cc1ccc(-n2c(C)nc3oc4ccccc4c(=O)c3c2=O)cc1	-18	-2%	-29%	6.3µM*
Cc1ccc(S(=O)(=O)NNc2ccccc2)cc1	9	?	16µM*	-8%[38.3 µM]
CC(O)[C@@H](O)[C@H]1CNc2nc(N)[nH]c(=O)c2N1 (some centres not stated)	.	.	.	5%
N#C/C(C(=O)NCc1ccco1)=C1/SC=C(c2ccccc2)N1c1ccccc1	.	.	-4%	11µM*
COc1cc(OC)c(C2CC(=O)N3CN(c4ccccc4)CSC3=C2C#N)cc1OC (configuration not stated)	-4	10µM*	-22%	-3%[38.3 µM]
Cc1ccc(-c2csc3nnc(SCC(=O)Nc4nsc(-c5ccccc5)n4)n23)cc1	1	1%	-9%	-6%[38.3 µM]
COc1cc(C2CC(=O)N3CN(c4ccccc4C)CSC3=C2C#N)cc(OC)c1OC (configuration not stated)	-4	?	?	-27%[38.3 µM]
